Reference: PubChem BioAssay AID1851 (National Center for Advancing Translational Sciences (NCATS), 2009)
“And” between values parts separate entries of the source, which are not always exact repeats. Identical values can stand only once. The campaign covered roughly 16,000 compounds. About 5,800 (36%) were called active. Not shown: some 23% with an inconclusive outcome. The list shows a part of the results. Values without a mark were called inactive. Calls follow the shape of the dose curve; as a rule, active = well fitted curve in the direction sought with a large enough effect; inconclusive = small, poorly fitted or top-dose-only effect, or effect the other way; inactive = no such curve, though single readings can be large or run the other way.

The compounds below were run against Cytochrome P450 2C19 (Homo sapiens) (UniProt P33261) (assay: Cytochrome panel assay with activity outcomes). Conditions: recombinant CYP, pro-luciferin dealkylation, luminescence, p450-cyp2c19; series mostly up to 57.1 µM; activity, negative = inhibition: at the top concentration.
% is scaled to controls: 0 for no effect and ±100 for the full control effect.

Sequence of Cytochrome P450 2C19 (Homo sapiens) (P33261 whole entry, looked up): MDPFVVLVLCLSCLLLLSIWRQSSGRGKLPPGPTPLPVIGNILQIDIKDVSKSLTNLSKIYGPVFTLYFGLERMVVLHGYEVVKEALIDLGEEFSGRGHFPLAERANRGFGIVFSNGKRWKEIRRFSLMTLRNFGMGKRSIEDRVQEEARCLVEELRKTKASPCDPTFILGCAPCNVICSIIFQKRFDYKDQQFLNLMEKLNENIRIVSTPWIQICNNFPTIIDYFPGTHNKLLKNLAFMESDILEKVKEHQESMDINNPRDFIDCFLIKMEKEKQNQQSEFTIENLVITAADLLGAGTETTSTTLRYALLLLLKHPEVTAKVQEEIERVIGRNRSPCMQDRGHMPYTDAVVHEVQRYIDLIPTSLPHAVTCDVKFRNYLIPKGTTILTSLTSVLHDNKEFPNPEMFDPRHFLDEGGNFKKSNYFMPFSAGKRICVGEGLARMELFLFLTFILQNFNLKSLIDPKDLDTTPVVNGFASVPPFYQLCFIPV

Structure (SMILES)	activity, negative = inhibition	AC50
N#CCCn1c(=O)c(CCc2ccccc2)nc2cnc(Oc3cccc(Cl)c3)nc21	–	6.31 µM (active)
COc1ccccc1CNCc1cccs1	–	8.91 µM (active)
Cc1ccc(NS(=O)(=O)c2ccc(OCC(=O)Nc3cccc([N+](=O)[O-])c3)c(C)c2)cc1	–	2 µM (active)
C#CCSc1n[nH]c(-c2ccco2)n1	0.772% [at 11.4 µM]	–
Cc1ccc2[nH]c3c(c2c1)CN(C(=O)CN1c2ccc(F)cc2CCC1C)CC3 (centres undefined)	–	3.55 µM (active)
CCOC(=O)N/N=C1/C[C@@H](O)[C@@H](O)[C@@H]2[C@@H]3C(=O)N(CC)C(=O)[C@H]3CC[C@H]12	-7.53% [at 11.4 µM]	–
CCCCCCCCCCCC1=C(O)C(=O)C=C(O)C1=O	-15.3%	–
O=c1c(-c2ccc(F)cc2)nc2cnc(N3CCNCC3)nc2n1Cc1cccs1	–	15.8 µM (active)
CC(Sc1ccc2c(c1)OCCO2)C(=O)Nc1ncc(Cl)cc1Cl (centres undefined)	–	2.82 µM (active)
O=C(Cc1ccccc1)NC(=S)Nc1cc(C(F)(F)F)ccc1Cl	–	0.708 µM (active)
Cc1ccc(S(=O)(=O)CCCS(=O)(=O)c2ccc(C)cc2)cc1	–	10 µM (active)
O=C(CSc1ccc(C(F)(F)F)cc1[N+](=O)[O-])Nc1ccccc1	–	0.891 µM (active)
COCC(=O)N(C)c1nnc(-c2ccc([N+](=O)[O-])cc2)s1	-87.4%	–
CN1CCN(c2ncnc3ccc(-c4cccc(C#N)c4)cc23)CC1	-31.3%	–
COC(=O)c1[nH]c2cccc(OC)c2c1NC(=O)CN(C)CC1OCCO1	-23%	–
CC(=O)Nc1nc(NC(C)=O)c2[nH]c(CO)nc2n1	4.22% [at 11.4 µM]	–
COCCCN=CC1=C(O)CC(C)(C)CC1=O	-18.8%	–
CCN=C(N)CSS(=O)(=O)O	-0.003% [at 11.4 µM]	–
Cn1c(=O)c(-c2cccc(Cl)c2)nc2cncnc21	-41.4%	–
CCOc1c2ccc(C(=O)NC3CCCc4ccccc43)cc2nn1C (centres undefined)	-18.9%	–
COc1ccc(/C=N/n2c(-c3cccs3)n[nH]c2=S)cc1	–	17.8 µM (active)
COc1cc(CC(=O)O)c(C(C)=O)cc1OC	-25.3%	–
O=C(c1ccncc1)N1CCC2(CC1)CN(C(c1ccccc1)c1ccccc1)C2	-40.4%	–

Structure (SMILES)	activity, negative = inhibition	AC50
CNc1ncncc1-c1ccc(C(=O)N(C)C)cc1	–	25.1 µM (active)
COc1ccc2nc(SCC(=O)c3ccco3)[nH]c2c1	–	14.1 µM (active)
CCNc1ncc2ncc(=O)n(C3CC3)c2n1	-16.6%	–
Cc1ccccc1C(=O)N1CCN(c2ccc([N+](=O)[O-])c(N3CCOCC3)c2)CC1	–	15.8 µM (active)
CCOC(=O)C1=C(C)NC(=O)N[C@@H]1c1coc2cc(C)cc(C)c2c1=O	-27.2% [at 11.4 µM]	–
O=S(=O)(Nc1ccc2c(c1)OCCO2)c1cccc2cccnc12	–	3.55 µM (active)
O=C(CSc1nc2ccccc2o1)Nc1ccccc1N1CCCCCC1	–	15.8 µM (active)
Cn1c(=O)n2n(c1=O)[C@H]1[C@H](O)[C@H]3O[C@H]3C(=O)[C@H]1CC2	20.1% [at 11.4 µM]	–
O=C(c1ccc2c(c1)OCCO2)C1CCN(S(=O)(=O)c2ccccc2F)CC1	–	3.16 µM (active)
O=[N+]([O-])c1cc(F)c(N2CCOCC2)cc1N1CCCCC1	–	3.98 µM (active)
NC[C@H](O)C1CCCCCCC1	7.64%	–
CCOC(=O)Nc1ccc2c(c1)N(C(=O)CCN1CCOCC1)c1ccccc1S2	-79.9% [at 25.6 µM]	–
CCCc1cc(=O)[nH]c(SCc2cc(Cl)ccc2OC(F)F)n1	–	2.82 µM (active)
O=C(Cc1ccccc1)NC(NCCc1ccccc1)C(Cl)(Cl)Cl (centres undefined)	–	0.794 µM (active)
CN1CCN(c2nc3cc(C(F)(F)F)ccc3n3cccc23)CC1	–	12.6 µM (active)
C=C[C@@]1(C)CC(=O)[C@@]2(O)[C@@]3(C)[C@H](O)CCC(C)(C)[C@@H]3[C@H](O)[C@H](OC(C)=O)[C@]2(C)O1	-17.4%	–
C[C@H]1O[C@@H](CC(=O)O)Cc2c1c(O)c1c(O)cc(-c3cc(=O)c4c(=O)c5c(c(=O)c=4c3=O)C[C@H](CC(=O)O)O[C@@H]5C)c(O)c1c2O	-5.68% [at 11.4 µM]	–
COc1cc2nc(N3CCN(C(=O)[C@@H]4CCCO4)CC3)nc(N)c2cc1OC	20.7% [at 25.6 µM]	–
COC(=O)CC[C@@H](C)[C@H]1CC[C@H]2[C@H]3CC[C@H]4C[C@@H]5CC[C@@]4(C)C3(O5)[C@@H](Br)[C@@H](Br)[C@@]12C	-31% [at 11.4 µM]	–
FC(F)(F)c1nc2nc(Cl)c(Cl)nc2n1CCCN1CCOCC1	-10.6% [at 11.4 µM]	–
CSc1nc2ccccc2cc1/C=C(\C#N)c1cccc(Cl)c1	–	15.8 µM (active)
COc1cccc(Cn2c(=O)c(-c3cccc(C#N)c3)nc3cnc(N4CCN(C)CC4)nc32)c1	20.9%	–
CC(C)(C)C(=O)[C@H]([C@@H](c1ccccc1)N1CCOCC1)N1CCOCC1	27.5% [at 11.4 µM]	–

Structure (SMILES)	activity, negative = inhibition	AC50
Cn1c(=O)n(C)c2cc(S(=O)(=O)O)ccc21	-14.7%	–
O=C1Oc2ccccc2C2(O)C3CCCCCC3C12 (centres undefined)	–	1.41 µM (active)
COc1cc(Br)c(C(C)NC(=O)c2cccc(Br)c2)cc1OC (centres undefined)	–	2.24 µM (active)
CN(C)c1ncc2ncc(=O)n(C)c2n1	-19.2%	–
CS(=O)(=O)N1CCC2(CC1)CN(Cc1cc(C(F)(F)F)cc(C(F)(F)F)c1)C2	-36%	–
CC(C)=CCC/C(C)=C/CO/N=C1/[C@H]2O[C@@H]2[C@@H](O)[C@H]2[C@H]1CCn1c(=O)n(Cc3cc4c(cc3Cl)OCO4)c(=O)n12	9.01% [at 11.4 µM]	–
O=C(Nc1cccc(F)c1)N1CCCC2(CCN(C(=O)c3cc(C(F)(F)F)cc(C(F)(F)F)c3)CC2)C1	-20.2%	–
COC(Cc1nnc(SC)n1-c1ccc(Cl)cc1)OC	-9.57%	–
COC(=O)Cn1cnc(=O)c(C#N)c1/C=C/N(C)C	–	inactive
CCN1CCC[C@@H]1CNC(=O)c1cc(S(N)(=O)=O)ccc1OC	-20.4%	–
Cc1ccccc1/C=C\C1=NCCN1	-25.7%	–
CCOc1ccccc1CNCCN1CCOCC1	6.81%	–
Cc1ccnc(NC(=O)c2cccc(NC(=O)COc3ccccc3)c2)c1	–	15.8 µM (active)
CN(C)Cc1ccccc1-c1nccc(N(C)C)n1	3.03%	–
CC(C)C(=O)N1CCN(c2ccccc2NC(=O)c2cccc(Cl)c2)CC1	–	14.1 µM (active)
O=C(OCc1nc2ccccc2[nH]1)C12CC3CC(CC(C3)C1)C2	–	2.51 µM (active)
COc1ccc(/C=C/C(=O)NCc2cn(C)nc2C)cc1COc1ccc(Br)cc1	–	3.98 µM (active)
Nc1ncnc2c1c(-c1ccc(Oc3ccccc3)cc1)cn2C1CCCC1	–	25.1 µM (active)
COc1ccccc1-c1nccc(NCc2ccccc2)n1	–	7.94 µM (active)
COc1ncc2nc(-c3ccc(Cl)cc3)c(=O)n(C[C@H]3CCCO3)c2n1	–	10 µM (active)
COC(=O)N1CCC2(CC1)CN(C(=O)Nc1ccc(OC)cc1)C2	3.06%	–
COCC(=O)N1CCC2(CCCN(C(=O)Nc3cccc(F)c3)C2)CC1	-3.56%	–
C#CCN1C(C)=C(C(=O)OC)[C@@H](c2cccc([N+](=O)[O-])c2)C(C(=O)OCC)=C1C	–	5.01 µM (active)

Structure (SMILES)	activity, negative = inhibition	AC50
CCN(CC)CCC[C@H](C)Nc1c2ccc(Cl)cc2nc2ccc(OC)cc12	18.9%	–
CC1(C)NC(=O)N(c2ccc([N+](=O)[O-])c(C(F)(F)F)c2)C1=O	–	126 nM (active) and 251 nM (active)
Nc1ccc(N2C(=O)c3ccccc3C2=O)c(Cl)c1	-14.9%	–
CO[C@H]1COC(=O)[C@H](C)NC(=O)C/C=C\[C@@H](C)[C@H](OC)COC(=O)[C@@H](OCc2ccccc2)/C=C\[C@@H]1C	1.79% [at 11.4 µM]	–
CCOc1ccc(C2=[N+]([O-])C(C)(C)N(O)C2(C)C)cc1	2.26%	–
FC(F)(F)c1cccc(-c2nc3nc(Cl)c(Cl)nc3[nH]2)c1	-19.6% [at 11.4 µM]	–
Cc1ccc(C)c(CN2C(=O)C3CCCN3c3ccc(C#N)cc32)c1 (centres undefined)	–	3.16 µM (active)
CS(=O)(=O)Nc1cccc(-c2cncnc2Nc2ccccc2)c1	–	inactive
Cc1cc(NC(=O)c2ccc(S(=O)(=O)Nc3ccccc3)cc2)no1	–	5.01 µM (active)
Cc1cc(NC(=O)CSc2n[nH]c(-c3cccs3)n2)no1	–	14.1 µM (active)
CC(Sc1nnc(C(C)N(C)C)n1-c1ccc(Cl)cc1)C(=O)Nc1ccc2c(c1)OCO2 (centres undefined)	–	22.4 µM (active)
CN(C)c1ccc(-c2cncnc2NCc2cccs2)cc1	–	0.631 µM (active)
O=C(NCc1cn(-c2ccccc2)nc1-c1ccccc1)c1cc([N+](=O)[O-])cc([N+](=O)[O-])c1	–	1.78 µM (active)
COc1cccc(C(C(=O)Nc2ccc(F)cc2)N(C(=O)Cn2nnc3ccccc32)C2CC2)c1 (centres undefined)	–	20 µM (active)
CCNc1ncc2nc(-c3cc(F)cc(F)c3)c(=O)n(Cc3cccs3)c2n1	2.98%	–
CCOC(=O)CSc1n[nH]c(NC(=O)c2cccc(C)c2)n1	–	5.01 µM (active)
CCOC(=O)N/N=C/c1ccc(C)o1	-11.5%	–
O=C(O)C[C@H](NC(=O)CP(=O)(O)O)C(=O)O.[NH-][C@@H]1CCCC[C@@H]1[NH-].[Pt]	-14.4% [at 11.4 µM]	–
COC(=O)[C@@H]1CC[C@H](C)[C@@H](c2ccc(C)cc2)N1C(=O)c1ccc(/C=N\O[C@@H](C)CN2CCCCc3nc(C)c(C)cc32)cc1	-15.5% [at 11.4 µM]	–
CS(=O)(=O)Nc1cccc(-c2nc(Nc3ccccc3)c3ccccc3n2)c1	–	10 µM (active)
